Assay results taken from PubChem BioAssay (NCATS).
Results filed as inconclusive are left out. A call without a number means that no potency is given here. Values without a mark were called inactive. The source made the active and inactive calls. Unless noted, calls come from the whole dose curve; as a rule, active = well fitted curve in the direction sought with a large enough effect; inconclusive = small, poorly fitted or top-dose-only effect, or another doubt; inactive = no such curve, though single readings can be large; an effect the other way counts as inactive or inconclusive.

Experiments:
[1] = target: Aldehyde dehydrogenase, mitochondrial (Homo sapiens) (UniProt P05091); experiment: qHTS for Inhibitors of the Aldehyde Dehydrogenase Family (ALDH2) Confirmatory screens (AID 2061303; active = well fitted inhibition curve with a large enough effect; title and protocol of this record describe different tests; note: nearly all actives have a fitted effect of over 45% in size; note: potency is the fitted concentration of half-maximal effect)
[2] = qHTS for Inhibitors of the Aldehyde Dehydrogenase Family (ALDH1A2, ALDH1A3, ALDH2, ALDH3A1) (AID 2061307); note: nearly all actives have a fitted effect of over 50% in size; for potency: test system not described further here; potency is the fitted concentration of half-maximal effect
[3] = target: Aldehyde dehydrogenase, mitochondrial (Homo sapiens) (UniProt P05091); experiment: qHTS for Inhibitors of the Aldehyde Dehydrogenase Family (ALDH2) Primary screen (AID 2061308); note: nearly all actives have a fitted effect of over 55% in size
[4] = target: Retinaldehyde dehydrogenase 3 (Homo sapiens) (UniProt P47895); experiment: qHTS for Inhibitors of the Aldehyde Dehydrogenase Family (ALDH1A3) Confirmatory screens (AID 2061311); note: nearly all actives have a fitted effect of over 60% in size; note: potency is the fitted concentration of half-maximal effect
[5] = target: Retinal dehydrogenase 2 (Homo sapiens) (UniProt O94788); experiment: qHTS for Inhibitors of the Aldehyde Dehydrogenase Family (ALDH1A2) Confirmation screens (AID 2061314); note: nearly all actives have a fitted effect of over 65% in size; note: potency is the fitted concentration of half-maximal effect
[6] = target: Retinaldehyde dehydrogenase 3 (Homo sapiens) (UniProt P47895); experiment: qHTS for Inhibitors of the Aldehyde Dehydrogenase Family (ALDH1A3) Primary screen (AID 2061315)
[7] = target: Aldehyde dehydrogenase 1A1 (Homo sapiens) (UniProt P00352); experiment: qHTS for Inhibitors of the Aldehyde Dehydrogenase Family (ALDH1A1) Confirmatory screens (AID 2061316); note: nearly all actives have a fitted effect of over 65% in size; note: potency is the fitted concentration of half-maximal effect

Compound | Potency [1] | Potency [2] | Potency [3] | Potency [4] | Potency [5] | Potency [6] | Potency [7] | activity change, negative = inhibition [4]
COc1ccc(C2=Nn3c(nnc3-c3cccc(OC)c3OC)SC2)cc1 | inactive | inactive | inactive | inactive | inactive | inactive | inactive | –
Cc1ccc(C[C@@H](NS(=O)(=O)c2ccc(C(=O)O)cc2)C(=O)O)cc1 | inactive | inactive | inactive | inactive | inactive | inactive | inactive | –
Cc1ccc2nc3sc(C(=O)NCc4ccco4)cc3cc2c1 | 12.7 µM (active) | 11.3 µM (active) | inactive | 10.1 µM (active) | 7.12 µM (active) | inactive | 7.12 µM (active) | –
COc1ccc(C2=Nn3c(nnc3-c3cc(OC)ccc3OC)SC2)c(OC)c1 | inactive | 17.9 µM (active) | inactive | inactive | inactive | inactive | 6.34 µM (active) | –
O=C1[C@@H]2[C@H]3CC[C@H](C3)[C@@H]2C(=O)N1CCCCN1CCN(c2ncccn2)CC1 | inactive | inactive | inactive | – | inactive | inactive | 2.52 µM (active) | -14.2% [at 0.022 µM]
N#Cc1nc(NCCO)nc(Nc2ccccc2)n1 | inactive | inactive | inactive | inactive | inactive | inactive | inactive | –
Cc1cccc2c(C(=O)O)cc(Cl)nc12 | inactive | inactive | inactive | inactive | inactive | inactive | inactive | –
Cc1ccc(Cl)cc1NS(=O)(=O)c1cc2c(cc1F)NC(=O)CC2 | 12.6 µM (active) | 28.2 µM (active) | inactive | 12.6 µM (active) | – | inactive | – | –
S=C(NCCCc1cnc[nH]1)NCCCN(Cc1ccc(Cl)c(Cl)c1)c1ccccn1 | inactive | inactive | inactive | inactive | inactive | inactive | inactive | –
